Out of some 650,000 compounds screened, about 850 (0.13%) were called active. The sample as a whole holds a higher share of actives than the screen did. A number with no mark means an inactive call. No stated cut-off is given here; in the data, active means normalized activity above about 1.9%; inactive means the rest.

For 95 molecules, normalized activity (activation) results are on record in PubChem BioAssay AID1259310 (The Scripps Research Institute Molecular Screening Center, 2017).

The target in the assay is F-box/WD repeat-containing protein 7 (Homo sapiens) (UniProt Q969H0). The experiment in a line: FBW7 E3 ligase activators, primary screen, biochemical, AlphaScreen, human (AID 1259310).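 Further: purified mutant Fbw7 with reduced substrate affinity.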 Conditions: AlphaScreen FBW7–phospho-cyclin E peptide binding, activator screen; at 26.1 µM; active compounds read high.
F-box/WD repeat-containing protein 7 (Homo sapiens), sequence (Q969H0 whole entry, looked up): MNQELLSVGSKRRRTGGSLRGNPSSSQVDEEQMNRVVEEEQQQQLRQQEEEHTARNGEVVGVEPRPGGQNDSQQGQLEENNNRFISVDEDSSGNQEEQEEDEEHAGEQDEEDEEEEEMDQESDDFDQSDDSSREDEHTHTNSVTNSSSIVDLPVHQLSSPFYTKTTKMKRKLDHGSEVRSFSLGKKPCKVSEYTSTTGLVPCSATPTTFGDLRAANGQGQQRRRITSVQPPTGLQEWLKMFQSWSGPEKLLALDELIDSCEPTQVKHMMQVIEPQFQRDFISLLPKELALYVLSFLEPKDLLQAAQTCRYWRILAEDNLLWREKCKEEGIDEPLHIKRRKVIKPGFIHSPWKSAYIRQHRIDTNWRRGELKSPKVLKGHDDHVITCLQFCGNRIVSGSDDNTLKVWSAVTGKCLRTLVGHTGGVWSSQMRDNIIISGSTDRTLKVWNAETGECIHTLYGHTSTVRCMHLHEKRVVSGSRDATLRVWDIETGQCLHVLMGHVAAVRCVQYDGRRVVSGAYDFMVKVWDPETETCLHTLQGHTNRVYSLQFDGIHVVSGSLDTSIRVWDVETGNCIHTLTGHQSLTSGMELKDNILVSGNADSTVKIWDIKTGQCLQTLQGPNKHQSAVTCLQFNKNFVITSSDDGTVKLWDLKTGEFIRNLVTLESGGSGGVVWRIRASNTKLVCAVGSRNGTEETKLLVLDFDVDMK
Turning to `COC(=O)c1ccc2c(c1)N(Cc1c(C)noc1C)C(=O)C(F)(F)O2`, the normalized activity (activation) was 0.09%.

With `O=C1C2C3c4ccccc4C(c4ccccc43)C2C(=O)N1CCCCO` (stereo not given), the normalized activity (activation) is 0.04%.

With `Cc1cc(C(=O)NCc2nnc3n2CCN(Cc2ccccc2)CC3)c(C)o1`, the normalized activity (activation) is -0.06%.

With `CC[N+](C)(CC)CCNC(=O)c1c(O)c2c([nH]c1=O)CCCC2`, the normalized activity (activation) is 2.05% (active).

As for `CCOC(=O)C1=C(C)N=c2s/c(=C\c3ccc(OCc4ccc([N+](=O)[O-])cc4)c(OC)c3)c(=O)n2C1c1ccc2c(c1)OCO2` (stereo not given), the normalized activity (activation) was 0.04%.

With `CC[N+](C)(CC)CCNC(=O)c1c(O)c2ccccc2[nH]c1=O`, the normalized activity (activation) was 0.07%.

`CN(C)c1ccccc1C(=O)c1ccccc1`: the normalized activity (activation) is 2.06% (active).

For `COc1ccc(CC(=O)NNC(=O)c2ccccc2Cl)cc1`, the normalized activity (activation) was -0.11%.

For the molecule `CCCCNc1ncc2c(n1)c(=O)c(C#N)c1[nH]c3ccccc3c(=O)n12`, the normalized activity (activation) was 2.15% (active).

On to `NNC(=O)CNC(=O)CNS(=O)(=O)c1ccc([N+](=O)[O-])cc1`, for which the normalized activity (activation) is 1.97% (active).

In the case of `COCC(C)NC(=O)c1ccccc1I` (stereo not given), the normalized activity (activation) was 0.14%.

Consider `COCCn1nnnc1C(c1cc2cc(C)cc(C)c2[nH]c1=O)N1CCOCC1` (stereo not given), for which the normalized activity (activation) is 2.29% (active).

For `O=c1[nH]c(C2COc3ccc(F)cc3C2)nc2ccc(-c3cn[nH]c3)cc12` (stereo not given), the normalized activity (activation) is -0.05%.

With `O=C1C(=O)N(c2nc3ccccc3s2)C(c2ccc(O)cc2)/C1=C(\O)c1ccc(Cl)cc1` (stereo not given), the normalized activity (activation) is -0.15%.

Consider `Cc1ccc(N=c2scc(C)n2CCCO)cc1`, for which the normalized activity (activation) is -0.38%.

Consider `CCOc1ccc(NC(C)C(=O)N/N=C/c2ccccc2O)cc1` (stereo not given), for which the normalized activity (activation) is -0.35%.

Consider `CCOc1cc(OCC)cc(C(=O)Nc2cc3nn(-c4ccc(OC)cc4)nc3cc2C)c1`, for which the normalized activity (activation) was -0.15%.

Regarding `Cc1cccc(OCCC(=O)NNC(=O)Cc2cccn2C)c1`, the normalized activity (activation) is -0.11%.

On to `COc1ccccc1C1N(Cc2ccccc2)CCN1Cc1ccccc1`, for which the normalized activity (activation) is 0.1%.

As for `COCCNc1ncc(-c2cccs2)cn1`, the normalized activity (activation) is 0.02%.

In the case of `CSCCNC(=O)CCc1nnc(C2(c3ccc(Cl)cc3)CCC2)o1`, the normalized activity (activation) is 0.03%.

With `Cc1c(CCC#N)c(-n2ccnc2)n2c(nc3ccccc32)c1C#N`, the normalized activity (activation) was -0.21%.

As to `Nc1ccnc2cc(-c3ccccc3)nn12`, the normalized activity (activation) is -0.02%.

Take `Cc1c(-c2nc3cnccn3c2NCc2ccc(F)cc2)cnn1C`: the normalized activity (activation) is -0.04%.

For `Cc1ccc(-c2nnc3ccc(SCC(N)=O)nn23)cc1`, the normalized activity (activation) is 0.47%.

For `CC1CC(C)CN(CCS(=O)(=O)c2ccc(Oc3ccc(S(=O)(=O)CCN4CC(C)CC(C)C4)cc3)cc2)C1` (stereo not given), the normalized activity (activation) is -0.1%.

Turning to `O=C(CSC1=NS(=O)(=O)c2ccccc21)Nc1ccc(Br)cc1`, the normalized activity (activation) was -0.05%.

In the case of `COCCCN1C(=O)C2C(C(=O)Nc3cccc(C)c3)C3C=CC2(O3)C1C(=O)NC1CCCC(C)C1C` (stereo not given), the normalized activity (activation) is 0.2%.

In the case of `CCCCOC(=O)c1cccc(NC(=O)CN2C(=O)c3ccccc3C2=O)c1`, the normalized activity (activation) is 0.09%.

Consider `COc1nc(N=C(N)N)nc2c(C)cccc12`, for which the normalized activity (activation) is -0.06%.

With `Cc1cc(=O)oc2cc(OCC(=O)N/N=C/c3ccc4c(c3)OCO4)ccc12`, the normalized activity (activation) is -0.03%.

Turning to `COc1cccc(NC(=O)Nc2cc(OC)cc(OC)c2)c1`, the normalized activity (activation) is -0.06%.

On to `COc1ccc(C2Nc3cccc4cccc(c34)N2)c(OC)c1OC`, for which the normalized activity (activation) is 0.39%.

Turning to `Cc1cccc(NC(=O)c2ccccc2Nc2ccc(S(=O)(=O)C(F)(F)F)cc2[N+](=O)[O-])c1`, the normalized activity (activation) was 0.06%.

In the case of `COc1ccc(S(=O)(=O)NCC(=O)Nc2cccc(Br)c2)cc1OC`, the normalized activity (activation) was -0.15%.

In the case of `Cc1cc(C(=O)C(=O)c2nccn2C)c(C)n1C`, the normalized activity (activation) is 0.04%.

For the molecule `Cc1ccc(CN2CCN(CC(=O)NCc3ccccn3)C2=O)cc1`, the normalized activity (activation) was -0.27%.

On to `C#CCN(C)C(=O)c1c(C(F)(F)F)nc2c(OC)cccn12`, for which the normalized activity (activation) was 1.94% (active).

Turning to `O=C1NC(=O)C(=Cc2ccc(OC(=O)c3ccc(Cl)c(Cl)c3)cc2)C(=O)N1`, the normalized activity (activation) is 0.22%.

As to `CC(C)CNC(=O)c1ccccc1I`, the normalized activity (activation) was 1.93% (active).

Turning to `Cc1cc(NCCN2CCCCCC2)n2c(nc3ccccc32)c1C#N`, the normalized activity (activation) is 2.12% (active).

Take `O=C(Nc1ccccc1[N+](=O)[O-])c1cc(S(=O)(=O)Nc2cccc(F)c2)ccc1Cl`: the normalized activity (activation) is -0.02%.

`COc1cccc(OC)c1C(=O)OCC(=O)NC1CCCCC1C` (stereo not given): the normalized activity (activation) is -0.19%.

On to `O=C1NC(=O)N(c2ccc(Br)cc2)C(=O)/C1=C\C=C\c1ccco1`, for which the normalized activity (activation) was -0.18%.

On to `COc1cccc(-c2nc(-c3ccccc3)c(-c3ccccc3)[nH]2)c1O`, for which the normalized activity (activation) is -0.07%.

In the case of `O=C(CN1C(=O)c2cccc([N+](=O)[O-])c2C1=O)OCC(=O)c1ccc(Cl)cc1`, the normalized activity (activation) is -0.01%.

Consider `Cc1c(NC(=O)c2ccc(Br)cc2)cccc1-c1nc2ccccc2o1`, for which the normalized activity (activation) is 0.17%.

As to `COc1ccc(OC)c(NS(=O)(=O)c2ccc(NC(=O)COc3ccccc3)cc2)c1`, the normalized activity (activation) was -0.06%.

In the case of `COCCn1nnnc1C(c1cc2cc(C)c(C)cc2[nH]c1=O)N1CCCCC1` (stereo not given), the normalized activity (activation) was -0.02%.

Regarding `NC(=O)CSc1ccc2nnc(-c3ccccn3)n2n1`, the normalized activity (activation) was 69.7% (active).

As for `Cc1c(C(=O)N2CCOCC2)oc2c1-c1nn(CC(=O)NC(C)c3ccccc3)cc1CC2` (stereo not given), the normalized activity (activation) was -0.04%.

On to `COc1ccc(C2CC(c3cccs3)=NN2c2ccccc2)cc1` (stereo not given), for which the normalized activity (activation) was 8.78% (active).

As to `CCC(C)(C(=O)Nc1ccc2c(c1)OCCO2)N(Cc1ccco1)C(=O)c1ccccc1O` (stereo not given), the normalized activity (activation) is -0.01%.

As to `COCCNC(=O)/C(C#N)=C/c1ccc(N2CCOCC2)cc1`, the normalized activity (activation) is 0.46%.

For `O=C(COc1cccc([N+](=O)[O-])c1)N/N=C/c1ccc(O)c([N+](=O)[O-])c1`, the normalized activity (activation) is -0.11%.

For the molecule `C[N+](C)(C)CCNC(=O)c1c(O)c2c([nH]c1=O)CCCC2`, the normalized activity (activation) was 0.2%.

As to `Cc1c(Cc2ccccc2)c(N2CCCCC2)n2c(nc3ccccc32)c1C#N`, the normalized activity (activation) was 0.12%.

In the case of `CCOc1ccc(Nc2nc(C)c([N+](=O)[O-])c(Nc3ccc(OC)cc3)n2)cc1`, the normalized activity (activation) was -0.11%.

With `N#Cc1c2c(c(-n3ccnc3)n3c1nc1ccccc13)CCC2`, the normalized activity (activation) was 0.17%.

Turning to `O=C(Cc1cccs1)NCCS(=O)(=O)N1CCN(c2ccccn2)CC1`, the normalized activity (activation) is 0.01%.

Turning to `c1cncc(-c2ncc(-c3ccncn3)c(-c3cccnc3)n2)c1`, the normalized activity (activation) is 0.02%.

With `O=C1CCCC2=C1C(c1cccnc1)Nc1ccc3ncccc3c12` (stereo not given), the normalized activity (activation) was -0.33%.

In the case of `O=C(Cc1ccccn1)N1CCCC(c2nc(N3CCOCC3)ncc2-c2ccncc2)C1` (stereo not given), the normalized activity (activation) was -0.05%.

On to `Cc1ncn(-c2ccc(Nc3cc(-c4cnn(C(C)C)c4-c4ccc(F)cc4)ccn3)cc2)n1`, for which the normalized activity (activation) is 0.79%.

Take `COc1ccccc1NS(=O)(=O)c1cccc(NC(=O)c2cc(=O)[nH]c(=O)[nH]2)c1`: the normalized activity (activation) is -0.11%.

Take `Cc1ccc(C)c(C(=O)Nc2ncc(S(=O)(=O)c3ccc([N+](=O)[O-])cc3)s2)c1`: the normalized activity (activation) was -0.16%.

Consider `CC1=C(C(=O)Nc2cccc(C(=O)Nc3cccc(Cl)c3C)c2)SCCO1`, for which the normalized activity (activation) is -0.1%.

As for `CC(=O)N(Cc1cc2cc(C)cc(C)c2[nH]c1=O)CC1CCCO1` (stereo not given), the normalized activity (activation) is 0.12%.

As to `Cc1noc(C)c1-c1nc(N)c2ncn(-c3ccccc3)c2n1`, the normalized activity (activation) was -0.05%.

For the molecule `CCOC(=O)/C(C#N)=C/c1ccc(N2CCCCC2)cc1`, the normalized activity (activation) is 1.85% (active).

Turning to `CN(C)c1cccc(Nc2cccc(C(=O)NC3CC3)n2)c1`, the normalized activity (activation) was -0.12%.

`COc1cc(Nc2nc(-c3c(C)noc3C)nc3c2ncn3-c2ccccc2)cc(OC)c1OC`: the normalized activity (activation) is 14.2% (active).

In the case of `COCCOC(=O)C1=C(C)NC2=C(C(=O)CC(c3ccccc3)C2)C1c1cc(OC)ccc1OC` (stereo not given), the normalized activity (activation) was 0.27%.

Turning to `Cc1ccc2nc(NC(=O)c3cc(-c4ccc(Cl)s4)nc4ccccc34)sc2c1`, the normalized activity (activation) was -0.02%.

With `Cc1c(C(=O)N2CCCC2)oc2c1-c1nn(CC(=O)N3CCCC3)cc1CC2`, the normalized activity (activation) is 8.41% (active).

In the case of `CC(=O)Nc1ccc(Nc2nc(Nc3ccc(-n4ccnc4)cc3)nc3c2ncn3-c2ccsc2)cc1`, the normalized activity (activation) was -0.15%.

`CCOc1ccc2nc(NC(=O)c3cccc(C(=O)OC)n3)sc2c1`: the normalized activity (activation) was -0.02%.

On to `Fc1ccc(C2CC(c3cccs3)=NN2c2nc(-c3ccccc3)cs2)cc1` (stereo not given), for which the normalized activity (activation) is -0.01%.

Turning to `CCCC(c1nnnn1C(C)(C)C)N1CCN(Cc2ccccc2)CC1` (stereo not given), the normalized activity (activation) was 0.01%.

Regarding `CN(C)C(=O)CN(C)C(=O)c1c(C(F)(F)F)nc2ccccn12`, the normalized activity (activation) is 0.23%.

Take `c1cnc(Sc2nnc3ccccn23)nc1`: the normalized activity (activation) is 0.1%.

Regarding `CC(=O)Nc1ccc(Nc2nc(Nc3cnccn3)nc3c2ncn3-c2ccccc2)cc1`, the normalized activity (activation) is 2.09% (active).

For `Cc1ccc(Oc2ccc(N(C)C(=O)Nc3ccc(Cl)cc3)cc2)nn1`, the normalized activity (activation) was 0.86%.

On to `Cc1cc(Nc2ccc(Cl)cc2)n2c(nc3ccccc32)c1C#N`, for which the normalized activity (activation) is -0.02%.

As to `O=C(O)CCCN1C(=O)C(=O)/C(=C(\O)c2ccccc2)C1c1cccc(F)c1` (stereo not given), the normalized activity (activation) was -0.31%.

As to `CCOC(=O)c1cnc2cc(C(F)(F)F)ccc2c1Nc1ccccc1F`, the normalized activity (activation) was -0.08%.

On to `COC(=O)CSC1=C(C#N)C(c2ccccc2Cl)C(C(=O)Nc2ccccc2OC)=C(C)N1` (stereo not given), for which the normalized activity (activation) was -0.06%.

With `Cc1cc(S(=O)(=O)Nc2ccc(Br)cc2)c(C)c(S(=O)(=O)c2ccc(Cl)cc2)c1`, the normalized activity (activation) is 0.11%.

For `CC(C)OCCCNC(=O)Nc1cccc(Cl)c1`, the normalized activity (activation) is 0.02%.

Consider `O=c1c(NCCN2CCCCCC2)c(-c2ccc(Cl)cc2)c1=O`, for which the normalized activity (activation) was 0%.

`COc1cccc(C(=O)N2CCc3ccccc32)c1`: the normalized activity (activation) was 0.05%.

Consider `O=C(c1cnsc1)N1CCCC(c2ncncc2-c2ccncc2)C1` (stereo not given), for which the normalized activity (activation) is 0.35%.

Consider `N/C(=N\OCc1cc2c(cc1Cl)OCO2)c1nonc1N`, for which the normalized activity (activation) was 0.4%.

For `CC(C)NCC(=O)N(c1ccccc1)N1CCOCC1`, the normalized activity (activation) is 0.19%.

Regarding `Oc1ccccc1-c1nc(-c2cccc(C(F)(F)F)c2)c(-c2ccccc2)[nH]1`, the normalized activity (activation) was 0.23%.
